Screens: PubChem, National Center for Advancing Translational Sciences (NCATS)
The list is not random: actives were taken first. Their share in the collection is about 12%.
HP1b chromo inh = blocks HP1-beta chromodomain binding to methylated histone tails; P83916; Potency, µM (series often up to 114 µM), inactives show at the highest dose activity change, negative = inhibition, hits mostly inhibitors; 390,000 compounds, 0.56% hits; AlphaScreen HP1-beta / biotin-H3K9me3 peptide binding; also: nearly all actives have a fitted effect of over 70% in size
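AlphaScreen: HP1-beta (50 nM) preformed 30 min with biotin-H3(1-18)K9me3 peptide (50 nM) in PBS pH 7.4, 0.01% Tween-20. Compound added for 30 min at RT, then streptavidin donor/nickel chelate acceptor beads (10 ug/mL) for 30 min.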
G9a inh = blocks human histone lysine methyltransferase G9a; Q96KQ7; G9a H3K9 monomethylation, AlphaScreen, 2 h; Potency, µM (titrated, usually from 102 µM), inactives show at the highest dose activity, negative = inhibition, hits mostly inhibitors; 350,000 compounds, 8.8% hits; also: % is scaled to controls: 0 for no effect and ±100 for the full control effect; nearly all actives have a fitted effect of over 75% in size
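Quantitative HTS format: methyltransferase activity on a biotin-tagged H3K9 peptide is measured by AlphaScreen, using a rabbit anti-monomethyl-H3K9 antibody with streptavidin donor and anti-IgG acceptor beads. Final levels are 20 nM enzyme, 500 nM peptide, 20 uM SAM; 2 h RT.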
JMJD2A Tudor = JMJD2A Tudor domain (human) inhibition; Potency, µM (highest dose often 114 µM), for inactives: at the top dose activity change, negative = inhibition, usual class: inhibitors; O75164; AID 504339; AlphaScreen JMJD2A-Tudor / H3K4me3 peptide binding; 390,000 compounds, 4.4% hits; also: % is scaled to controls: 0 for no effect and ±100 for the full control effect; nearly all actives have a fitted effect of over 50% in size
Sfp PPTase inh = Sfp phosphopantetheinyl transferase inhibition. Potency, µM, inactives show largest response in the series, negative = inhibition, usual class: inhibitors. Biochemical Sfp PPTase activity, qHTS. 310,000 compounds, 3.5% hits. AID 1490;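 also: the enzyme is Sfp with the accession as filed and its product quenches rhodamine fluorescence; 0% = enzyme reaction without inhibitor and -100% = no enzyme wells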
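Fluorescence-quenching assay: 15 nM Sfp-PPTase preincubated 15 min at room temperature with compound, then 5 uM rhodamine-CoA and 12.5 uM BHQ-2-labelled YbbR peptide added. Fluorescence (ex 525/em 598 nm) read at start and after 30 min; difference gives rate.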
L3MBTL1 inh = inhibitors of human L3MBTL1 | Q9Y468 | AlphaScreen L3MBTL1–H3K9me1 peptide binding | Potency, µM (highest dose often 57.1 µM), for the others: at the top dose activity, negative = inhibition, most hits filed as inhibitors | 230,000 compounds, 0.66% hits | AID 485360; also: % is scaled to controls: 0 for no effect and ±100 for the full control effect; nearly all actives have a fitted effect of over 60% in size
Target sequence (Q9Y468 whole entry, looked up): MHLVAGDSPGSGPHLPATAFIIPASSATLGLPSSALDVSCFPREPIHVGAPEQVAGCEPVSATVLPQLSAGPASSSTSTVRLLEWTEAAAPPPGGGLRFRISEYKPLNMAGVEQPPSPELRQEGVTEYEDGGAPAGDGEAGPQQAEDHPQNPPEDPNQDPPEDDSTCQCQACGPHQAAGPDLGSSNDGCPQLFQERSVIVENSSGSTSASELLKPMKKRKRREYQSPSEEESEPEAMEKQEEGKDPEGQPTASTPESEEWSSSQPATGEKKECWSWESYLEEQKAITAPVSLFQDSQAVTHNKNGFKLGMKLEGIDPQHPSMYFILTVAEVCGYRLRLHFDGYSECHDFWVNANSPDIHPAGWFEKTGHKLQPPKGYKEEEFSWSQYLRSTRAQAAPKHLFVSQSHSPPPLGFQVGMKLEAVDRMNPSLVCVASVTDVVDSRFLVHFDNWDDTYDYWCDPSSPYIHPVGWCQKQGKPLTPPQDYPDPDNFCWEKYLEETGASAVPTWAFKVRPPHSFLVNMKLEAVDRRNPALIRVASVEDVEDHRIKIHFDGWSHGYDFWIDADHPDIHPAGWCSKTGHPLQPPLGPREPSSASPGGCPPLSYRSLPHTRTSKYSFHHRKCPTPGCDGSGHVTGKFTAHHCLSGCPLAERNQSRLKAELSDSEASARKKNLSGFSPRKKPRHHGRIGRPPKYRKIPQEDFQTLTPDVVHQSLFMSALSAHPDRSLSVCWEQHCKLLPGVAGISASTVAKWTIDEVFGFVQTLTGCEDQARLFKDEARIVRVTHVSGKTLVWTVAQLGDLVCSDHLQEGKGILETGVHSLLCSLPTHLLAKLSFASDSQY
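AlphaScreen proximity signal between nickel-chelate acceptor and streptavidin donor beads (final 10 ug/mL) reports binding of 50 nM L3MBTL1 to 75 nM biotin-H3 K9me1 peptide; complex incubated with compounds 30 min at room temperature; cefsulodin titration as control.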
BAZ2B inh = inhibitors of human BAZ2B bromodomain. 360,000 compounds, 4.4% hits. AID 504333. Potency, µM (series often up to 114 µM), without a hit: top-dose activity change, negative = inhibition, hits mostly inhibitors. AlphaScreen BAZ2B-H3K14Ac peptide displacement. Q9UIF8; also: % is scaled to controls: 0 for no effect and ±100 for the full control effect; nearly all actives have a fitted effect of over 60% in size
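AlphaScreen luminescence quantifies BAZ2B engagement of H3K14Ac peptide; the protein and biotinylated peptide are both at 50 nM final, buffer PBS pH 7.4 with 0.01% Tween-20, all steps at room temperature.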
* marks the source's active call; other numbers are inactive results; ? = inconclusive; nt = not tested or not shown; [ ] = remark or other dose. Calls follow the shape of the dose curve; as a rule, active = well fitted curve in the direction sought with a large enough effect; inconclusive = small, poorly fitted or top-dose-only effect, or another doubt; inactive = no such curve, though single readings can be large; an effect the other way counts as inactive or inconclusive. Potency is read from the fitted curve at half-maximal effect.

SMILES	HP1b chromo inh	G9a inh	JMJD2A Tudor	Sfp PPTase inh	L3MBTL1 inh	BAZ2B inh
CCN(Cc1ccccc1)c1ccc(/C=N/NS(=O)(=O)c2ccc(C)c([N+](=O)[O-])c2)cc1	?	8.9µM*	?	?	-13%	?
CC1(C)CC(=O)C2=C(C1)N=C1c3ccccc3C(=O)C1C2c1ccc(Cl)cc1 (configuration not stated)	?	10µM*	?	-27%	?	13µM*
CC1=C(C#N)C(=O)NC(=O)/C1=C/c1ccc(-c2ccc(S(N)(=O)=O)cc2)o1	?	8.9µM*	71µM*	79µM*	?	45µM*
NC(=O)CC(NC(=O)c1ccc(Br)cc1)c1ccc(NCc2ccc(F)cc2)c([N+](=O)[O-])c1 (configuration not stated)	23%	?	-13%	-6%	nt	-16%
CC(/C=C/c1ccco1)=N\NC(=O)c1cc(C)[nH]n1	14%	50µM*	-26%	18µM*	?	-9%
CC(=O)Nc1sc(NC(=O)c2ccc(C)cc2)nc1-c1cccs1	25%	5%[59 µM]	-11%	-10%	6%	10%
O=C(NC1CCCC1)C(c1ccncc1)N(Cc1cccs1)C(=O)c1csnn1 (configuration not stated)	20%	?	-19%	20µM*	-28%	-7%
COc1cccc(CNC(=O)CSc2nc3ccccc3nc2Cc2ccc(C)cc2)c1OC	24%[57 µM]	5%[59 µM]	-5%	nt	nt	1%
O=C(CSC1=NS(=O)(=O)c2ccccc2N1)Nc1nccs1	15%	-41%	-16%	nt	5%	-9%
Cc1cc(Cl)c2c(c1)[C@]1(C(=O)N2)[C@@H]2C(=O)N(Cc3ccccc3)C(=O)[C@@H]2[C@@H]2CCCN21	18%	45µM*	-31%[57.1 µM]	-14%	-19%	?
Cc1ccc(-n2cc[nH]c2=S)c(C)c1	-12%	8.9µM*	-7%	-65%	11%	-11%
Cc1cccc(NC(=O)/C(C#N)=C\c2ccc(C(=O)O)cc2)c1	33%	-46%	5%	35µM*	nt	-18%
O=C(N/N=C/c1ccc(O)c(O)c1)NC12CC3CC(CC(C3)C1)C2	-11%	12%[2.33 µM]	?	-18%	nt	?
CCOC(=O)[C@H]1[C@H]2COc3ccc(C)cc3[C@@H]2N2C(=O)CN(CC3CCCO3)C(=O)[C@@]12C (some centres not stated)	54%	-22%[0.501 µM]	-3%	nt	0%	-3%
COc1ccc(O[C@H]2C=C[C@@H](c3ccccc3)O[C@H]2COC(=O)CC/C(C)=N/OCC[C@@H]2C=C[C@H](OC(C)=O)[C@H](COC(C)=O)O2)cc1	nt	nt	nt	-1%	nt	nt
Cc1ccc(/C=N/NC(=O)CSc2nc3ccccc3[nH]2)o1	2%	45µM*	-25%	-38%	nt	?
COc1ccc(-n2c(SCC(=O)Nc3ccc(C(N)=O)cc3)nc3ccccc3c2=O)cc1OC	-13%	50µM*	-21%	-14%	nt	-28%
Cc1ccc(Cl)cc1NC(=O)c1ccc2nc(CCc3ccccc3)oc2c1	28%[57 µM]	-20%[59 µM]	-5%	nt	nt	1%
Cc1cccc(NC(=S)N/N=C/c2cccc(O)c2)c1C	19%	1%	-13%	6%	-6%	-29%
O=C(COc1cccc(C(F)(F)F)c1)N1CCN(c2ccc(O)cc2)CC1	79µM*	7.9µM*	56µM*	28µM*	-23%	nt
O=C(Cc1ccccc1)NC1CCN(Cc2ccccc2)CC1	46%	?	-9%	19%	7%	-15%
COc1ccc(OC)c(N2C(=O)C(Cl)=C(N3CCOCC3)C2=O)c1	54%	-26%	-19%	4%	2%	4%
O=C(CCNS(=O)(=O)c1ccccc1)NNC(=O)c1cccc(Cl)c1	31%	nt	-4%	nt	7%	nt
O=C(Nc1ccc(N2CCOCC2)nc1N1CCOCC1)c1cccc(C(F)(F)F)c1	-1%	nt	0%	-9%	27%	-8%
COc1ccccc1NC(=O)/C(C#N)=C/c1cccnc1	28%	-15%	8%	9%	nt	-11%
SMILES	HP1b chromo inh	G9a inh	JMJD2A Tudor	Sfp PPTase inh	L3MBTL1 inh	BAZ2B inh
Cc1occc1C(=O)Nc1cccc(C(=O)O)c1	8%	1%[59 µM]	-14%	18%	nt	0%
CCOc1ccc(CN(C)C(=O)c2ccc(S(=O)(=O)N(C)c3ccccc3OC)cc2)cc1	36%	0%[12.7 µM]	-16%	nt	-6%	6%
CCn1c(SCC(=O)N/N=C/c2ccc(C)o2)nnc1-c1ccc(C)cc1	33%	45µM*	?	?	0%	-3%
Clc1cccc(Cl)c1OCCCCN1CCCCC1	?	22µM*	20µM*	10%	-5%	79µM*
CN1CCN(CC(=O)n2c3c(c4ccccc42)CCCC3)CC1	-9%	40µM*	56µM*	-1%	-5%	?
CN(C)c1ccc(CN(Cc2ccco2)C(=O)COc2ccc(F)cc2)cc1	?	16µM*	45µM*	nt	nt	28µM*
Oc1ccc(C[C@H]2CNCCN2CC2CCCCC2)cc1	42%	0%[2.33 µM]	-23%	nt	7%	10%
CCc1ccc(C(=O)CSc2nc3ccccc3c(=O)[nH]2)cc1	10%	-61%	-6%	4%	nt	10%
CC(=O)OC[C@@H]1O[C@H](CCO/N=C\[C@@H](C)[C@H](OCc2ccccc2)C(C)C)C=C[C@@H]1OC(C)=O	nt	nt	nt	5%	nt	nt
COc1ccc2c3c(c(=O)oc2c1)C1O[C@](c2ccsc2)(Cc2cc(C#N)ccc21)O3	nt	?	nt	-10%	nt	13µM*
CCOC(=O)c1ccc(Nc2cc(C)nc(C)c2C(=O)OCC)cc1	49%	-6%[59 µM]	4%	16%	nt	-6%
CCOc1ccc(CCNC(=O)c2ccc(Cl)c(S(=O)(=O)N3CCOCC3)c2)cc1OCC	?	56µM*	?	nt	-13%	56µM*
CC(C)CCOP(=O)(c1ccc(N(C)C)cc1)C(O)c1ccccn1 (configuration not stated)	23%	-7%	-25%	-2%	2%	-2%
O=C(COc1cc(Cl)c(Cl)cc1Cl)Nc1cccc(O)c1	49%	19%	-8%	9%	nt	-6%
COc1cccc(C(=O)NC2CC3CCCC(C2)N3CC(=O)Nc2ccc(N(C)C)cc2)c1 (configuration not stated)	?	29%[0.501 µM]	40µM*	4%	?	45µM*
COc1n[nH]c(C(=O)Nc2nc3ccccc3s2)c1[N+](=O)[O-]	30%	14µM*	-28%	28%	-27%	56µM*
COC(=O)c1c(C)n(-c2ccccc2)c2ccc(O)cc12	-7%	-3%[0.0925 µM]	?	?	-14%	-35%
O=C1COc2ccc(C(=O)COC(=O)c3ccc(Cl)cc3[N+](=O)[O-])cc2N1	3%	45µM*	-25%	nt	-5%	-33%
